PubChem BioAssay (Tox21)
A number with no mark means an inactive call. Active and inactive are the calls of the source. Calls come from the whole dose curve.

Assay: qHTS assay to identify small molecule agonists of the estrogen related receptor (ERR) signaling pathway from Tox21 library (AID 1224849); note: nearly all actives have a fitted effect of over 15% in size
Conditions: ERR reporter cell line, ONE-Glo luciferase, 18 h; at 92.4 µM (top of the series) unless noted
Excerpt: National Center for Advancing Translational Sciences [NCATS]
NIH Chemical Genomics Center [NCGC]
U.S. Environmental Protection Agency [EPA]
National Institutes of Environmental Health Sciences [NIEHS]
National Toxicology Program [NTP]
Estrogen related receptors (ERRs), the first orphan nuclear receptors discovered, play an important role in the control of cellular energy metabolism. ERRs are required for high-energy production in response to the environmental challenges. ERR-alpha was also identified as an adverse marker for breast cancer progression; ERR-alpha-positive tumors have a poor prognosis. To screen and to identify environmental compounds that perturb the ERR signaling pathways could provide valuable information for potential therapeutic or preventive measures in the treatment of metabolic disease. For identifying ERR agonists, ERR cell line (provided by NTP) has been used to screen Tox21 10K library.
The ERR cells were dispensed at 2,000 cells/5 ul/well in 1536-well white plates using a Multidrop dispenser. After the assay plates were incubated at a 37 C/5% CO2 incubator for 6 hours, 23 nL of compounds dissolved in DMSO, positive and negative controls or DMSO only was transferred to the assay plate by a pin tool. The plates were incubated at 37 C for 18 hours. 4 ul/well of One-Glo reagent was added into the assay plates using a Flying Reagent Dispenser. After 30-minute incubation at room temperature, the luminescence intensity in the plates was measured using a ViewLux plate reader.
% is set by controls: 0 for no effect and ±100 for the full control effect.

Compound | activity change, positive = activation
CCOc1ccc2nc(N)sc2c1 | 78% (active)
Cc1ncc(CO)c(CN)c1O | 4.27% [at 42.5 µM]
CC(C)OC(C)C | -8.47%
ICCc1ccccc1 | -17.9%
C[C@]12CCC(=O)C=C1CC[C@@H]1[C@@H]2CC[C@@]2(C)[C@H]1CC[C@]2(O)C(=O)CO | -16% [at 42.5 µM]
Cc1ccc(C)c(N)c1 | 2.8%
CCCCCCCCCCCCOCCOS(=O)(=O)O | -29.3%
CCCN(CCC)C(=O)C(CCC(=O)O)NC(=O)c1ccccc1 (stereo not given) | 0.999% [at 42.5 µM]
CCCCC1CCC(=O)O1 (stereo not given) | -0.824%
CCCCc1ccc2nc(NC(=O)OC)[nH]c2c1 | 17.3% [at 42.5 µM] (active)
CCN(CC)CC1CCCCN1CC(=O)N1c2ccccc2C(=O)Nc2cccnc21 (stereo not given) | 8.53% [at 42.5 µM]
CCCNC(C)(C)COC(=O)c1ccccc1 | 5.73% [at 42.5 µM]
CC(=O)OC1C2(C)CCC(C2)C1(C)C (stereo not given) | -1.44%
O=C1C=CC(=O)O1 | 7.02%
CC1=C(CC(=O)O)c2cc(F)ccc2/C1=C\c1ccc(S(C)(=O)=O)cc1 | 5.91% [at 42.5 µM]
CC[C@H]1CC[C@H](NCc2cc3c(cc2OC)[C@H]2C[C@H]2C(=O)N3C)[C@H](c2ccccc2)N1 | -40.9%
COc1ccccc1OCC(O)COC(N)=O (stereo not given) | 6.93% [at 42.5 µM]
O=C1CCCc2ccccc21 | 6.42%
COc1ccccc1N1CCN(CCCNc2cc(=O)n(C)c(=O)n2C)CC1 | 3.63% [at 42.5 µM]
CN1CCC[C@@H]1Cc1c[nH]c2ccc(CCS(=O)(=O)c3ccccc3)cc12 | -4.97% [at 42.5 µM]

Compound | activity change, positive = activation
C[C@@H]1CN(c2c(F)c(F)c3c(=O)c(C(=O)O)cn(C4CC4)c3c2F)C[C@H](C)N1 | 1.67% [at 19 µM] (active)
CC(C)(C)c1ccc(OC(=O)c2ccccc2O)cc1 | 132% (active)
FC(F)(F)c1ccccc1 | 2.08%
CCCCCCOc1ccc(N)cc1 | 2.67%
CCc1nnc(NS(=O)(=O)c2ccc(N)cc2)s1 | 2.74% [at 42.5 µM]
Clc1cccc(-c2cc(Cl)cc(Cl)c2)c1 | -3.25%
OC[C@H]1O[C@@H](O[C@H]2[C@H](O)[C@@H](O)[C@H](O)O[C@@H]2CO)[C@H](O)[C@@H](O)[C@H]1O | 4.49%
CCCOc1ccc2c(c1)CC[C@@H]1[C@@H]2CC[C@]2(C)C(OC)CC[C@@H]12 (stereo not given in full) | -2.22% [at 42.5 µM]
CCOc1ccccc1N | -59%
NC/C=C/C(=O)O | 6.36% [at 42.5 µM]
Cn1cnc2c(F)c(Nc3ccc(Br)cc3Cl)c(C(=O)NOCCO)cc21 | -7.67% [at 42.5 µM]
OCc1c2ccccc2cc2ccccc12 | -18.3%
Cc1ccc([N+](=O)[O-])c(N)c1 | -10.6%
CCCCCCCCCC/C=C/C#N | -1.03%
CCCCCCn1c(=O)c2c(ncn2C)n(C)c1=O | -1.88% [at 42.5 µM]
O=C1N(c2ccccc2)c2ccccc2C1(Cc1ccncc1)Cc1ccncc1 | 5.08% [at 42.5 µM]
NCCC(O)(P(=O)(O)O)P(=O)(O)O | 4.61% [at 42.5 µM]
CCOC(=O)CS | -14.3%
CCCCC(=O)O[C@]1(C(=O)CO)[C@H](C)C[C@H]2[C@@H]3CCC4=CC(=O)C=C[C@]4(C)[C@@]3(F)[C@@H](O)C[C@@]21C | -4.32% [at 42.5 µM]
NNS(=O)(=O)c1ccc(Oc2ccc(S(=O)(=O)NN)cc2)cc1 | -13.2%
